The whole screen tested about 13,000 compounds, of which about 3,200 (25%) showed an effect of 50% or more. Some of the results follow.
System: P. falciparum stage V gametocytes
Design: BacTiter-Glo ATP luminescence viability of purified stage V gametocytes in 384-well plates, per cent inhibition versus DMSO
Details: 48 h, 5 µM; inhibitor

Q: For O=C(Nc1cccnc1)c1cc(-c2cc(Cl)ccc2O)n[nH]1 [TCMDC-125322], which “% Inhibition” value is on record?
A: Its value is -15.69%.

Q: Which “% Inhibition” value does the source give for O=C(Nc1cccc(F)c1)NC1CCN(c2ccnc3cc(Cl)ccc23)CC1 [TCMDC-133569] here?
A: The value was -8.116%.

Q: For CNC(=O)c1ccccc1Nc1nc(Nc2ccc(C(=O)O)cc2)ncc1Cl [TCMDC-133803], which “% Inhibition” value is on record?
A: Its value is -5.909%.

Q: With CC1(C)CC(NCCCCCCCOc2ccc(OCc3ccccc3)cc2)CC(C)(C)N1 [TCMDC-138958] as the compound, how does the “% Inhibition” value read?
A: The value was 104%.

Q: For c1ccc(CN2CCC(NCc3cccc(-c4cncc5ccccc45)c3)CC2)cc1 [TCMDC-134152], which “% Inhibition” value is on record?
A: The value was 18.28%.

Q: O=C(Nc1ccc(OC2CCN(Cc3ccc(F)cc3)C2)c(Cl)c1)c1ccc(F)cc1 (stereo not drawn) [TCMDC-133763] was tested. Which “% Inhibition” value did it give?
A: The value was 12.34%.

Q: For Cc1cccc2[nH]c(-c3ccc(-c4ccc(CN5CCN(CCN6CCOCC6)CC5)cc4)s3)nc12 [TCMDC-133930], which “% Inhibition” value is on record?
A: The value was 30.2%.

Q: How did the “% Inhibition” value turn out when Nc1c(Cl)cc(C(O)CNCCCCCCOCCC=C2CCOCC2)cc1Cl (stereo not drawn) [TCMDC-132097] was run?
A: The value was 35.85%.

Q: Which “% Inhibition” value does the source give for Cc1ccc2nc3sc(C(=O)NCCCN4CCC(N5CCCCC5)CC4)cc3cc2c1 [TCMDC-125157] here?
A: Its value is 73.7%.

Q: With CCCCCCCC1=NN2C(=N)C(=Cc3cc(Br)c(OCc4ccc(F)cc4)c(OCC)c3)C(=O)N=C2S1 [TCMDC-124035] as the compound, how does the “% Inhibition” value read?
A: Its value is 8.522%.

Q: COc1ccccc1NC(=O)Nc1cccc(-c2cccc(-c3nc4c(C)cccc4[nH]3)c2)c1 [TCMDC-133204] was tested. Which “% Inhibition” value did it give?
A: The value was -4.891%.

Q: Which “% Inhibition” value does the source give for Cc1ccc(NC(=O)NC2CCN(c3ccnc4cc(Cl)ccc34)CC2)cc1 [TCMDC-133571] here?
A: The value was -34.41%.

Q: How did the “% Inhibition” value turn out when FC(F)(F)c1ccc2[nH]c(-c3ccc(-c4ccc(CNCc5cnn(-c6ccccc6)n5)cc4)cc3)nc2c1.O=C(O)C(F)(F)F [TCMDC-132970] was run?
A: The value was -15.1%.

Q: How did the “% Inhibition” value turn out when O=C(/C=C/c1ccc(Cl)c(Cl)c1)NCCCCCN1CCC(c2c[nH]c3cc(O)ccc23)CC1 [TCMDC-139282] was run?
A: Its value is 10.47%.

Q: How did the “% Inhibition” value turn out when CC[C@H](N=C(Nc1ccc(C#N)cc1O)Nc1cccc(Cl)c1Cl)c1ccccc1 [TCMDC-140225] was run?
A: The value was 74.86%.

Q: For COc1ccc(CNc2nc(NCc3ccccc3)c3cc(OC)c(OC)cc3n2)cc1OC [TCMDC-131893], which “% Inhibition” value is on record?
A: The value was 102.4%.

Q: For O=C(Nc1ccc(Cl)cc1)N1CCN(C2CCCCC2)CC1 [TCMDC-125819], which “% Inhibition” value is on record?
A: Its value is 10%.

Q: With CC(C)Oc1ccc(CCCON2C(N)=NC(N)=NC2(C)C)cc1 [TCMDC-131759] as the compound, how does the “% Inhibition” value read?
A: The value was 12.88%.

Reference: article PMC4552634, “A New Set of Chemical Starting Points with Plasmodium falciparum Transmission-Blocking Potential for Antimalarial Drug Discovery” (PLoS ONE, 2015)
